# Reference: PubChem BioAssay
# Calls of active or inactive are those of the source. Unless noted, the rule behind the calls is not given here.
# Experiments:
# [1] = anti-His antibody binders, primary screen, artefact control for SMM control protein annotation, biochemical, small-molecule microarray, 635 nm fluorescence (AID 1128); conditions: anti-His Alexa647 antibody binding, higher = more signal;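 note: score merges feature fluorescence with signal-to-noise for each printed compound spot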
# [2] = tested on: Human papillomavirus type 1a E7 protein (residues 1-88); assay: HPV1a E7 small-molecule binders, primary screen, biochemical, small-molecule microarray, residues 1-88, 635 nm (AID 1129); conditions: small-molecule microarray binding, fluorescence 635 nm; higher = more signal
# [3] = molecular target: Focal adhesion kinase 1 (Homo sapiens) (UniProt Q05397); assay: small-molecule microarray binders of FAK, primary screen, biochemical, 635/667 nm fluorescence, BSA, DTT (AID 1130); conditions: PTK2 binding, 635 nm fluorescence, higher = more signal;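 note: composite of spot emission at 667 nm and signal to noise over triplicate slides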
# Focal adhesion kinase 1 (Homo sapiens), sequence (Q05397 whole entry, looked up): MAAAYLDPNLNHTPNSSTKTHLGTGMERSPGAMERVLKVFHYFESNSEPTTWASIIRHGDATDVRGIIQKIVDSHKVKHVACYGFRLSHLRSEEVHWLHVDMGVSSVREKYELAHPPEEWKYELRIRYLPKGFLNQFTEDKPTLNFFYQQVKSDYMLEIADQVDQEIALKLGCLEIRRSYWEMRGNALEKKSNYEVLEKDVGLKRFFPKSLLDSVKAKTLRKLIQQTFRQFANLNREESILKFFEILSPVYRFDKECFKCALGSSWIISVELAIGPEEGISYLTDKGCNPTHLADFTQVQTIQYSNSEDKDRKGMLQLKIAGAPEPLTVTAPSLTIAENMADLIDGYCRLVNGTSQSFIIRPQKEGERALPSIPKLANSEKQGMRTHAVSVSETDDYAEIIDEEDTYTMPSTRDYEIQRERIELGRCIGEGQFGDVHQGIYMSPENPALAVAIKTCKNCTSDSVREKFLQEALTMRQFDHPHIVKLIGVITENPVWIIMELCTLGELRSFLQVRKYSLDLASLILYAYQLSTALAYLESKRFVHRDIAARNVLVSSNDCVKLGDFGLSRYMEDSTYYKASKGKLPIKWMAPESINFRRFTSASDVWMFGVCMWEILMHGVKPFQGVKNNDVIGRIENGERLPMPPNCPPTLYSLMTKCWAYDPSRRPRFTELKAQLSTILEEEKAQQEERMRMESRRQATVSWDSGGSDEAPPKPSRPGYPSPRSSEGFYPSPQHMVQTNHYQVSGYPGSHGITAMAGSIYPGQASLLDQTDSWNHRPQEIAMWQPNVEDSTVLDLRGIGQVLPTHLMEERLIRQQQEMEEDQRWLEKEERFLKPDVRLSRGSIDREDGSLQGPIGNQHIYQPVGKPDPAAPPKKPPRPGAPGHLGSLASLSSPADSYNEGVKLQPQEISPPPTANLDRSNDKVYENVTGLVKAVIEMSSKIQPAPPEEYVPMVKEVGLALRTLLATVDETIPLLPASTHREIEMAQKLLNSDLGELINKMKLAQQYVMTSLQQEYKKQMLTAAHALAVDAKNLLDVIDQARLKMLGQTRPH
# [4] = tested on: Fibrinogen (Alexa647-labelled); assay: fibrinogen binders on compound microarrays, profiling panel, artefact control for SMM control-protein annotation, biochemical, small-molecule microarray, 635/667 nm fluorescence (AID 1131); conditions: fibrinogen-A647 binding fluorescence, higher = more signal;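 note: z-score merges 667 nm fluorescence with per-spot signal-to-noise over triplicate slides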
# [5] = molecular target: Follistatin (Homo sapiens) (UniProt P19883); assay: follistatin binders on small-molecule microarrays, primary screen, biochemical, small-molecule microarray, 635/667 nm fluorescence (AID 1132); conditions: FST binding, 635 nm fluorescence, higher = more signal
# Follistatin (Homo sapiens), sequence (P19883 whole entry, looked up): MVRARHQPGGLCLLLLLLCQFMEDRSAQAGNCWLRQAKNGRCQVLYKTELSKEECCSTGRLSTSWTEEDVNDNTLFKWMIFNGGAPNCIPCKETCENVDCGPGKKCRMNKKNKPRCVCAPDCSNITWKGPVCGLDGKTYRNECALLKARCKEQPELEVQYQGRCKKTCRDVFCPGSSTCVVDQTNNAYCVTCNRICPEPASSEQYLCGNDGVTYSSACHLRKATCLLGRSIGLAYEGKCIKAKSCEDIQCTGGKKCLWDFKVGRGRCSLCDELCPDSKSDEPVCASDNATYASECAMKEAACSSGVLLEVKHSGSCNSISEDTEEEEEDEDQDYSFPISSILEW
# [6] = molecular target: Fibroblast growth factor 2 (Homo sapiens) (UniProt P09038); assay: FGF2 binders on small-molecule microarrays, primary screen, biochemical, small-molecule microarray, 635/667 nm fluorescence (AID 1133); conditions: small-molecule microarray binding, FGF2, fluorescence 635/667; higher = more signal
# Fibroblast growth factor 2 (Homo sapiens), sequence (P09038 whole entry, looked up): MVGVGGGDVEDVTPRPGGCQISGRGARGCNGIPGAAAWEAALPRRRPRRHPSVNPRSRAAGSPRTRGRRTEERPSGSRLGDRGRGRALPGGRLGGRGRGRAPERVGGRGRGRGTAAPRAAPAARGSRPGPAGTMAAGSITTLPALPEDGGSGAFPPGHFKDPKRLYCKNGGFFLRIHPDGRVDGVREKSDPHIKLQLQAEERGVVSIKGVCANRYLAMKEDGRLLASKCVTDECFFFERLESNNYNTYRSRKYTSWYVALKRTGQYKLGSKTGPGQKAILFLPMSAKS
# [7] = mitochondrial membrane potential change in A549 cells, profiling panel, cell-based, JC-1 fluorescence, basal, 24 h, 100 nL (AID 1138); conditions: higher = more signal;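 note: A549 lung adenocarcinoma cells under basal conditions with no added stimulus; test concentration not given here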
# Lefty1 = Lefty1 binders on small-molecule microarrays, primary screen, biochemical, small-molecule microarray, 635/667 nm fluorescence (AID 1139); conditions: small-molecule microarray binding, fluorescence 635/667; higher = more signal
# [8] = tested on: wheat germ agglutinin (Triticum aestivum), Alexa647-labelled; assay: wheat germ agglutinin binders on compound microarrays, profiling panel, artefact control for SMM control-protein annotation, biochemical, small-molecule microarray, 635/667 nm fluorescence (AID 1140); conditions: WGA-A647 binding, 635 nm fluorescence, higher = more signal;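 note: score merges 667 nm feature emission with signal to noise over triplicate slides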
# [9] = molecular target: Luciferin 4-monooxygenase (Photinus pyralis) (UniProt P08659); assay: firefly luciferase enzyme inhibitors, primary screen, biochemical, luminescence, purified enzyme, 2006 set (AID 1141); conditions: SteadyGlo luminescence, 30 min, higher = more signal, called active from +8 up or from −8 down;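 note: cell-free assay with purified firefly luciferase at 100 ng per well in PBS; test concentration not given here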
# Luciferin 4-monooxygenase (Photinus pyralis), sequence (P08659 whole entry, looked up): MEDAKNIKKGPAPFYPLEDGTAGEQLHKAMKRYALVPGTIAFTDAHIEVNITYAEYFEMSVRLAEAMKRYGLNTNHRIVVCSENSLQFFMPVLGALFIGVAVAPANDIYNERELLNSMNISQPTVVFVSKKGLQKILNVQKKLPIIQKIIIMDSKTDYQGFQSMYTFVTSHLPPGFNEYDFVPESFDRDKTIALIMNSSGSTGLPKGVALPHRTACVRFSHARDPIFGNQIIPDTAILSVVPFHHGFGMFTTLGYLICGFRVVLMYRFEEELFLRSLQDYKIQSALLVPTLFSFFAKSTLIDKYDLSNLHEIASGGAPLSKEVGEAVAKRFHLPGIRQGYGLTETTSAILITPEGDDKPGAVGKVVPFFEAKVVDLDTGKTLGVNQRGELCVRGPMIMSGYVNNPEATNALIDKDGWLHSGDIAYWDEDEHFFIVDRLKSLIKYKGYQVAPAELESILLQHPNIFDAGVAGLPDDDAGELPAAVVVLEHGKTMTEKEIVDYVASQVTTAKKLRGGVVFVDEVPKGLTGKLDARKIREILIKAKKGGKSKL
# [10] = tested on: Wnt5a (protein binding on small-molecule microarray); assay: Wnt5a binders on small-molecule microarray, primary screen, biophysical, 635/667 nm fluorescence (AID 1142); conditions: 635 nm fluorescence, higher = more signal;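 note: fluorescence read at 667 nm with signal to noise per printed feature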
# [11] = cell viability in Huh7 cells, primary screen, cytotoxicity control for HCV replication inhibitor project, CellTiter-Glo luminescence, basal, 48 h (AID 1143); conditions: Huh7 HCV replicon, higher = more signal, called active from +8 up or from −8 down;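 note: Huh7 hepatoma cells carrying a hepatitis C replication reporter with no stimulus; test concentration not given here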
# [12] = P. aeruginosa biofilm formation inhibitors, primary screen, PAO1 strain, BacTiter-Glo luminescence, LB-PBS (AID 1144); conditions: 12 h, higher = more signal
# [13] = CREB reporter modulators without forskolin, primary screen, cell-based, PC12, CRE-LacZ reporter, unstimulated (AID 1145); conditions: no forskolin, luminescence, 4.5 h, higher = more signal, called active from +8 up or from −8 down
# [14] = CREB reporter modulators under forskolin, primary screen, cell-based, PC12, CRE-LacZ reporter, forskolin-stimulated (AID 1146); conditions: luminescence, 4.5 h, higher = more signal, called active from +8 up or from −8 down;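 note: PC12 cells with 6xCRE LacZ reporter stimulated by forskolin 10 µM; beta-galactosidase reporter signal reflecting CREB driven transcription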
# [15] = molecular target: Streptavidin (Streptomyces avidinii) (UniProt P22629); assay: streptavidin binders on small-molecule microarray, primary screen, artefact control for SMM compound annotation, biophysical, 635/667 nm fluorescence (AID 1147); conditions: streptavidin binding, higher = more signal;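 note: signal reflects streptavidin binding to arrayed compounds as a control protein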
# Streptavidin (Streptomyces avidinii), sequence (P22629 whole entry, looked up): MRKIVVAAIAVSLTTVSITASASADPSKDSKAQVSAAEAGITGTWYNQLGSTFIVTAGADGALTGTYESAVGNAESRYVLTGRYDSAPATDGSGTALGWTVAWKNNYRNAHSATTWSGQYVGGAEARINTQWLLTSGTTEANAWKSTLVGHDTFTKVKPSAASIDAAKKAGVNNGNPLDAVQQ
# [16] = small-molecule binders of probe aInhba, primary screen, biochemical, small-molecule microarray, 635/667 nm fluorescence (AID 1148); conditions: higher = more signal;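 note: score merges 667nm spot fluorescence with signal-to-noise for antibody binding to printed compounds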
# Torsin-1A (Homo sapiens) [17] = molecular target: Torsin-1A (Homo sapiens) (UniProt O14656); assay: torsin A binders from cell lysate, primary screen, small-molecule microarray, wild-type, 635/667 nm (AID 1149); conditions: COS7 hTOR1A-WT lysate, 635 nm fluorescence, higher = more signal
# Torsin-1A (Homo sapiens), sequence (O14656 whole entry, looked up): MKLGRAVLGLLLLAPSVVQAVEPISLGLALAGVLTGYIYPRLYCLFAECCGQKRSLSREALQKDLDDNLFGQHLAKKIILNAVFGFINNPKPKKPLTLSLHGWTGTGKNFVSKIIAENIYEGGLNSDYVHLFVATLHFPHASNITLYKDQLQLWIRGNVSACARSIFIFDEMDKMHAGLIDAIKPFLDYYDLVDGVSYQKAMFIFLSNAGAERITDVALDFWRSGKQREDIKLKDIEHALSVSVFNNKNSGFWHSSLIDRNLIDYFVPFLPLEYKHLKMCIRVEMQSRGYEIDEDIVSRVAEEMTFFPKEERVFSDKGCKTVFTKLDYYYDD
# Torsin-1A (Homo sapiens) [18] = molecular target: Torsin-1A (Homo sapiens) (UniProt O14656); assay: small-molecule binders of mutant TOR1A in lysate, primary screen, cell lysate, small-molecule microarray, COS7 lysate, 635/667 nm fluorescence (AID 1150); conditions: COS7 hTOR1A mutant lysate, 635 nm fluorescence, higher = more signal;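 note: score pools 667 nm emission and signal to noise measuring lysate protein binding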
# [19] = tested on: Sonic hedgehog protein (Shh); assay: small-molecule binders of Shh protein, primary screen, biochemical, small-molecule microarray, 635/667 nm fluorescence (AID 1151); conditions: small-molecule microarray binding, 635 nm fluorescence; higher = more signal;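 note: Shh protein binding to compounds spotted on small-molecule microarray slides; score combines spot fluorescence intensity with signal-to-noise across triplicate slides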
SMILES,composite z-score [1],composite z-score [2],composite z-score [3],composite z-score [4],composite z-score [5],composite z-score [6],z-score [7],composite z-score (Lefty1),composite z-score [8],z-score [9],composite z-score [10],z-score [11],z-score [12],z-score [13],z-score [14],composite z-score [15],composite z-score [16],composite z-score (Torsin-1A (Homo sapiens) [17]),composite z-score (Torsin-1A (Homo sapiens) [18]),composite z-score [19]
[N-]=[N+]=NCc1ccccc1C[C@]1(C(N)=O)N=C(c2ccc(OCCCO)cc2)O[C@H]1c1ccccc1,0.409,1.21,0.196,0.496,1.31,-0.653,0.658,-0.625,1.14,0.856 (inactive),0.0841,-3.8 (inactive),-1.02 (inactive),0.101 (inactive),0.0159 (inactive),0.363,0.0227,0.851,0.885,-1.23
O=C1O[C@@H](c2ccccc2)[C@@H](c2ccccc2)N2[C@@H](c3ccc(OCCO)cc3)[C@]3(C(=O)Nc4ccccc43)[C@@H](C(=O)O)[C@H]12,2.37,0.177,-0.0546,0.679,0.197,-0.406,-0.75,0.044,0.125,-1.43 (inactive),0.615,-4.21 (inactive),-0.148 (inactive),-0.258 (inactive),0.273 (inactive),0.0928,0.697,0.043,1.65,0.301
COCCOC(=O)N1C(=O)[C@@]2(c3ccccc31)[C@H](C(=O)N1CCN(c3ncccn3)CC1)[C@H]1C(=O)O[C@H](c3ccccc3)[C@H](c3ccccc3)N1[C@@H]2c1ccc(O)cc1,1.12,0.613,0.585,0.675,-0.147,0.173,-0.189,0.0567,0.875,-0.378 (inactive),0.135,-2.65 (inactive),0.0365 (inactive),0.631 (inactive),-0.484 (inactive),0.284,-0.41,-0.396,-0.35,1.07
COC(=O)[C@@]1(Cc2ccc(F)cc2)[C@H]2c3cc(C(=O)N(C)C)n(Cc4cc(F)cc5c4OCOC5)c3C[C@H]2CN1C(=O)c1ccccc1,1.06,1.19,1.5,1,1.04,-0.0284,-0.915,0.444,1.06,-0.724 (inactive),0.462,-3.74 (inactive),0.258 (inactive),0.397 (inactive),-0.201 (inactive),1.15,0.115,0.141,0.702,0.3
CC(c1ccccc1)C(O)C1C=CC2C(=O)N(c3ccccc3)C(=O)C2N1Nc1ccc([N+](=O)[O-])cc1 (stereo not given),1.75,1.25,0.605,1.03,1.03,0.328,-0.915,0.44,0.783,1.58 (inactive),0.523,-0.664 (inactive),-1.53 (inactive),-0.48 (inactive),0.624 (inactive),0.656,0.118,0.971,0.29,0.513
CC(C)(C)OC(=O)CC[C@]1(C(=O)NCC(O)CO)N=C(c2ccc(OCCCO)cc2)O[C@H]1c1ccccc1 (stereo not given in full),0.872,0.937,-0.216,0.118,-0.786,-0.494,0.0908,-1.71,0.94,-1 (inactive),0.167,-4.48 (inactive),-1.56 (inactive),-0.356 (inactive),-0.729 (inactive),0.291,0.0391,0.709,1.6,-1.56
CC(C)Cc1ccc(CN2CC[C@@H](NC(=O)Nc3ccccc3)C2)cc1,-0.0844,-1.63,0.0749,0.494,-0.182,-0.0224,-0.749,0.08,0.244,0.398 (inactive),0.0405,-8.72 (active),-0.00187 (inactive),0.757 (inactive),-0.269 (inactive),-0.0067,-0.148,0.257,0.274,0.826
O=c1n(-c2ccccc2)c(=O)n2n1CC(COc1ccccc1)=C([C@H](O)CCc1ccccc1)[C@@H]2CO,0.308,0.0864,-0.18,0.783,0.415,1.14,0.77,0.635,0.576,-1.35 (inactive),-0.0748,-2.16 (inactive),-0.496 (inactive),1.49 (inactive),-0.373 (inactive),-0.275,-0.0618,0.8,-0.119,0.426
O=C(CS)NCCCCCCNC(=O)[C@H]1C[C@H]2C(=O)N[C@@H](Cc3ccccc3)C(=O)N2[C@H]1c1ccc(O)cc1,1.29,1.25,0.904,0.476,1.22,1.62,-1.61,0.852,0.195,-1.17 (inactive),0.491,0.167 (inactive),-0.31 (inactive),0.822 (inactive),0.368 (inactive),-0.513,-0.162,1.08,0.768,1.62
